From PubChem
NPC1 promoter act – activators of NPC1 promoter; Huh7 NPC1 promoter luciferase reporter, 24 h; Potency, µM (top dose mostly 9.22 µM), for inactives: top-dose activation, actives largely listed as activators; 2.4% of 320,000 active; also: % of control where 0% means no effect; nearly all actives have a fitted effect of over 60% in size
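Luciferase expression driven by the NPC1 promoter was measured in stably transfected Huh7 cells after a 24 h compound incubation, using a luciferase reagent and a luminescence read.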
SMN2 splice enh – increases expression of the SMN2 splice variant; HEK293 SMN2-luciferase splicing reporter, luminescence, 30-36 h; Potency, µM (doses to about 46.1 µM), inactives show top-dose activity change, positive = activation, usual class: activators; 2.8% of 210,000 active; AID 1458; also: % of control where 0% means no effect; nearly all actives have a fitted effect of over 55% in size
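HEK293 cells carry an SMN2 […]–luciferase reporter in which exon 7 inclusion puts luciferase in frame. Cells were plated 10-12 h before compound addition, then incubated 30-36 h at 37C. ONE-Glo luminescence was read; sodium butyrate at 4.5 mM final served as control.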
FLuc modulator – counter-screen for miR-21 project: firefly luciferase inhibitors or activators. purified FLuc, Km substrates, luminescence inhibition. Potency, µM (highest dose often 57.5 µM), without a hit: at the highest dose activity change, negative = inhibition, most hits filed as inhibitors. 6.9% of 360,000 active. AID 588342;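 also: plate controls were vehicle for no effect and reference inhibitor for full effect; nearly all actives have a fitted effect of over 55% in size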
Target sequence (P08659 whole entry, looked up): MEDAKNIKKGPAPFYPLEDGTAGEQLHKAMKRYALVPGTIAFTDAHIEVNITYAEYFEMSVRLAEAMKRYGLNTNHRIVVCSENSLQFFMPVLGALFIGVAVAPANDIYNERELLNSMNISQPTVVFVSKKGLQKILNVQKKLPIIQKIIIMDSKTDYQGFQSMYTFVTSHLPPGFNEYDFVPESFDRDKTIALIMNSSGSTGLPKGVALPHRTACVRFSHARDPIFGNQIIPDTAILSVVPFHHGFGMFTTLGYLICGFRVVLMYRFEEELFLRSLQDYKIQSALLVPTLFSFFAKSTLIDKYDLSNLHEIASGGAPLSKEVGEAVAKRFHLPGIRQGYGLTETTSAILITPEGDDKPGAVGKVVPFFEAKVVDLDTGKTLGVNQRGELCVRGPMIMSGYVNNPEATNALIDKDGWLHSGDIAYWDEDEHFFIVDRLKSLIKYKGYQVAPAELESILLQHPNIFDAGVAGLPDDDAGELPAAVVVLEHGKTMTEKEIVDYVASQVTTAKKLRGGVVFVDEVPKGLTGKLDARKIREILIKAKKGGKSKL
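Purified P. pyralis luciferase, 10 nM final, with Km-level 10 uM D-luciferin and 10 uM ATP in 50 mM Tris acetate pH 7.5, 10 mM Mg acetate, 0.01% Tween-20, 0.05% BSA; 6-point qHTS titration about 60 µM downward; luminescence read.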
KinaseGlo FLuc – blocks Kinase-Glo luciferase, a counter-screen artifact; Potency, µM (highest dose often 38.3 µM), for the others: at the highest dose activity change, negative = inhibition, usual class: inhibitors; AID 1379; Kinase-Glo luciferase, ATP luminescence, 8 min; Q27757; 0.28% of 200,000 active; also: % is scaled to controls: 0 for no effect and ±100 for the full control effect; nearly all actives have a fitted effect of over 60% in size
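Compounds were added to a substrate mix at pH 7.2 (50 mM imidazole, 10 uM ATP, within the enzyme's linear range), followed by Kinase-Glo detection reagent; luminescence was measured after 8 minutes at ambient temperature.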
ELG1 genotoxic – induces genotoxicity in HEK293T cells with luciferase-tagged ELG1 | HEK293T ELG1-luciferase reporter, luminescence, 16 h | Potency, µM (series often up to 46 µM), for inactives: at the highest dose activity change, positive = activation, most hits filed as activators | 1.3% of 330,000 active; also: % of control where 0% means no effect; nearly all actives have a fitted effect of over 60% in size
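ELG1-luciferase HEK293T cells, 2,000/well; compound pinned in; 16 hr, 37 °C, 5% CO2; ONE-Glo, 30 min RT; luminescence on CCD imager.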
Rab9 promoter act – activators of Rab9 promoter. Huh7 Rab9 promoter-luciferase reporter, luminescence, 24 h. AID 485297. Potency, µM (top dose mostly 9.22 µM), for the others: at the top dose activation, negative = inhibition, usual class: activators. 2.8% of 320,000 active; also: % of control where 0% means no effect; nearly all actives have a fitted effect of over 60% in size
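Luminescence read-out: Huh7 cells stably expressing Rab9-luciferase, treated 24 h with compound at 37 °C, then lysed with luciferase reagent for 10 min at ambient before reading.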
An asterisk follows results filed as active; ? = inconclusive; nt = no result shown; [ ] = dose if it differs, or a comment. In the library only some 7.3% were active in any assay of this set; here they are far more common. Calls follow the shape of the dose curve; as a rule, active = well fitted curve in the direction sought with a large enough effect; inconclusive = small, poorly fitted or top-dose-only effect, or another doubt; inactive = no such curve, though single readings can be large; an effect the other way counts as inactive or inconclusive. Potency is read from the fitted curve at half-maximal effect.

SMILES	NPC1 promoter act	SMN2 splice enh	FLuc modulator	KinaseGlo FLuc	ELG1 genotoxic	Rab9 promoter act
CN(CCC(=O)Nc1ccc2c(c1)OCO2)Cc1ccccc1	5%	-10%	-7%	1%	-1%	9%
CCN(C(=O)c1nn(-c2ccc(OC)c(Cl)c2)c(=O)c2c1c1ccccc1n2C)c1cccc(C(F)(F)F)c1	nt	6%	0%	nt	nt	nt
CCC(C)c1ccc(NC(=O)c2[nH]c(C)c(C(C)=O)c2C)cc1 (configuration not stated)	25%	nt	19µM*	nt	7%	15%
Cc1cc(C)cc(OCC(=O)NCC(c2ccc(Cl)cc2)N2CCCCC2)c1 (configuration not stated)	nt	nt	2%	nt	nt	nt
Fc1ccc(Cc2cn3cc(-c4ccc(Cl)cc4)nc3s2)cc1	nt	?	0.6µM*	nt	nt	nt
CCSC1=C(C#N)C(c2ccc(C)s2)CC(=O)N1 (configuration not stated)	3%	0%	27µM*	-11%	0%	5%
COc1ccc(Sc2ccc(/C=C3\C(=O)NN(c4ccccc4)C3=O)o2)cc1	-3%	0%	-17%	0%	4%	-7%
Cc1cc(C(=O)CSc2nc(N)cc(=O)[nH]2)c(C)n1CC1CCCO1 (configuration not stated)	nt	nt	nt	nt	-3%	nt
CCC(=O)OC1=C(C(C)=O)N(Cc2ccccc2)S(=O)(=O)c2ccccc21	nt	nt	4%	nt	nt	nt
Cc1ccc(NCC(=O)N/N=C/c2cc3ccccc3nc2Cl)cc1	-2%	-6%	15µM*	-7%	5%	-4%
O=C(NC1CCCCCC1)c1ccc(CN2CCOCC2)cc1	3.2µM*	?	17µM*	-3%	?	3.5µM*
C=CCn1cccc(C(=O)Nc2ccc(Cl)cc2)c1=O	?	nt	17µM*	nt	?	?
CCCC1Oc2ccccc2C(=O)N(CC(=O)c2ccc3c(c2)OCCO3)C1=O (configuration not stated)	30%	nt	6µM*	nt	?	?
CCN1C(=O)c2ccccc2S(=O)(=O)c2ccc(C(=O)NCc3ccccc3OC)cc21	nt	-13%	0%	nt	nt	nt
COc1cccc(-c2csc(-c3c(N)c(C(=O)c4ccccc4)n4ccccc34)n2)c1	nt	0%	0%	nt	nt	nt
Cc1csc2c(N3CCN(C(=O)Nc4ccccc4)CC3)ncnc12	-1%	nt	?	nt	-6%	-18%
CCC(C)c1ccc(NC(=O)c2cccnc2)cc1 (configuration not stated)	2.8µM*	13µM*	12µM*	-1%	?	2.5µM*
CN(C(=O)CSc1nnc2[nH]c(=O)cc(-c3ccccc3)n12)c1ccccc1	nt	nt	19µM*	nt	nt	nt
Cc1ccc(C(=O)Nc2cnc3sc(C)nn3c2=O)cc1	?	13µM*	-6%[2.3 µM]	-4%	?	?
Cc1ccc(/C=N\Nc2nc3ccc(Cl)cc3[nH]2)o1	2.5µM*	?	8.5µM*	-2%	8%	4.5µM*
CCN(Cc1ccccc1)C(=O)Cn1c(=O)n(-c2ccccc2)c(=O)c2c1c1cc(C)ccc1n2C	nt	nt	-2%	nt	nt	nt
CN(C)c1ccccc1C(=O)c1ccccc1N(C)C	-12%	5µM*	19µM*	-4%	21µM*	-11%
COc1ccc(-c2cc(N3C(=O)Nc4ccccc4N3O)n[nH]2)cc1	-1%	?	11µM*	4%	-3%	9%
Cc1ccc(NC(=O)Nc2cn(CC(C)C)c(=O)c3ccccc23)cc1N(C)C	nt	nt	-14%	nt	nt	nt
CC(=O)Nc1cccc(C(=O)N/N=C/c2cccnc2)c1	2%	4%	?	-5%	9%	11%
SMILES	NPC1 promoter act	SMN2 splice enh	FLuc modulator	KinaseGlo FLuc	ELG1 genotoxic	Rab9 promoter act
CC(C)Oc1ccc(C(=O)NCC(=O)OCC(=O)N(C)Cc2cccs2)cc1	-9%	11%	15µM*	-2%	-1%	0%
COc1cc(/C=N/N(C)C)cc(Br)c1O	-4%	nt	-1%	nt	-2%	-7%
CCOc1ccc(N2CC(NC(=O)C3CCCCC3)CC2=O)cc1 (configuration not stated)	nt	nt	2%	nt	nt	nt
COc1cc(C(=O)Nc2cc(C)c(OCC(=O)N3CCOCC3)c(C)c2)cc(OC)c1OC	-4%	nt	4%	-2%	9%	2%
Cc1cn2c(=O)cc(COC(=O)c3ccc(NC(=O)COc4ccccc4F)cc3)nc2s1	nt	nt	5%	nt	nt	nt
CCN(CC)CCCNC(=O)Cc1csc2nc(-c3ccc(Cl)cc3)cn12	nt	nt	-13%	nt	nt	nt
Oc1ccc(-c2nccc(-c3cccs3)n2)cc1	?	?	8.5µM*	1%	?	22%
COCCn1ccc2c(OCC(=O)Nc3cccc(OC)c3)cccc2c1=O	nt	nt	-8%	nt	nt	nt
Oc1ccc(COC2CCCC2)c2cccnc12	-29%	nt	2%	nt	nt	-17%
COc1ccccc1CNC(=O)Cn1c(=O)oc2ccccc21	nt	-1%	0%	nt	nt	nt
CCOc1ncccc1C(=O)OCc1ccc(C(=O)OC)cc1	10%	14µM*	?	-6%	?	-15%
COc1ccc(/C=C/C(=O)c2ccccn2)cc1	4µM*	8%	0.38µM*	4µM*	?	0.89µM*
O=C(CCCN1C(=O)/C(=C/c2ccccc2Cl)SC1=S)NCCCN1CCOCC1	-13%	nt	17µM*	nt	-18%	-11%
Nc1ccc2c(c1)C(=O)c1ccccc1C2=O	?	16µM*	13µM*	nt	?	4µM*
C=Cc1ccccc1C=C	nt	-8%	nt	nt	nt	nt
COc1cccc(NC(=O)Nc2ccc(C(C)(C)C)cc2)c1	?	11µM*	3µM*	-2%	-9%	?
COCC(C)n1c(C)cc(C(=O)COC(=O)c2ccc3ncsc3c2)c1C (configuration not stated)	1%	-17%	17µM*	3%	?	15%
CN(C)c1ccc(N=Cc2ccco2)cc1	12%	-25%	4.8µM*	11µM*	?	9%
Cc1cc(C)c2c(N)c(C(=O)NNC(=O)c3ccccc3)sc2n1	3.2µM*	11µM*	?	-1%	?	3.5µM*
CN(C)c1ccc(C(C#N)c2ccc(Cl)cc2)nn1 (configuration not stated)	12%	-13%	1%	1%	-1%	0%
O=C(Cn1c(-c2cccs2)cc2ccccc21)N1CCN(c2ccccc2F)CC1	nt	nt	-7%	nt	nt	nt
Cn1c(SCC#N)nnc1-c1ccc2c(c1)OCO2	-1%	-9%	0%	-4%	4%	-3%
COCCCNC(=S)NC(=O)c1ccc(C)cc1	?	14µM*	13µM*	-1%	?	?
